Measured values published in PubChem BioAssay AID624330 (Southern Research Specialized Biocontainment Screening …, 2012).
In all, about 340,000 compounds went through this assay and about 2,100 (0.62%) were called active. Not all results are given here. Results with a measured potency or affinity are listed apart. Values without a mark were called inactive.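 How the source made its calls: active means first-screen hits whose inhibition reached a set limit at any dose in the follow-up dose series; inconclusive means inhibition above the set first-screen limit but never retested; inactive means the rest.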 Square brackets hold non-standard residues; d marks the D form. Peptide text beside a SMILES is read from it. * marks the point of attachment. ξ: configuration not given here. Cbz = O=C(OCc1ccccc1)*; ξP = O=C(O)C1CCCN1

The compounds below were run against Rac GTPase-activating protein 1 (Homo sapiens) (UniProt Q9H0H5) (assay: MgcRacGAP GTPase-activating activity inhibitors, confirmation, biochemical, ADP Hunter fluorescence, primary and confirmatory (AID 624330;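 further: fluorescence reports GDP produced by GAP-driven GTP hydrolysis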)). Conditions: MgcRacGAP-stimulated Rac1 GTP hydrolysis, at 30 µM, active compounds read high, GST-tagged Rac1 F28L mutant substrate.
Rac GTPase-activating protein 1 (Homo sapiens), sequence (Q9H0H5 whole entry, looked up): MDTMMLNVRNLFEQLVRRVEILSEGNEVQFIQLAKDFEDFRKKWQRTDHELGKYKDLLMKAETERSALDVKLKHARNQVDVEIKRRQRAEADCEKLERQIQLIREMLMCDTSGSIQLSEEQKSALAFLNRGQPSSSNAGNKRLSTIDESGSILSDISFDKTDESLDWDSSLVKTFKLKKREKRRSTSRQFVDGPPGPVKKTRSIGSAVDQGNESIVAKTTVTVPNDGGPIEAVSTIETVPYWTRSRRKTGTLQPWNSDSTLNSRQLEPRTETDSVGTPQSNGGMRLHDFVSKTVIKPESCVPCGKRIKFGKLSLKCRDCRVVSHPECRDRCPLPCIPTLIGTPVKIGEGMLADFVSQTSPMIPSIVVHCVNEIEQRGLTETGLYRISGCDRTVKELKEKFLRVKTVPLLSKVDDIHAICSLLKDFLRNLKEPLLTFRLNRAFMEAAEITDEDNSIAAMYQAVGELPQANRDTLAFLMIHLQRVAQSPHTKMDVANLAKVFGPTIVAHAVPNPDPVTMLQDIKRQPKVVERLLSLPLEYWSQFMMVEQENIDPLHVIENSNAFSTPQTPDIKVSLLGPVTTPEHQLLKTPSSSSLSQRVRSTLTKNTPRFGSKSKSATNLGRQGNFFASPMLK

How did the inhibition turn out when `COc1ccc(-c2n[nH]c(C)c2-c2cnn(-c3ccccc3)c2)c(O)c1C` was run?
Its inhibition is 6.48%.

With `COc1ccc(-c2onc(C)c2-c2cnn(-c3ccccc3)c2)c(O)c1C` as the compound, how does the inhibition read?
The inhibition was 5.03%.

How did the inhibition turn out when `CC(C)(C)NC(=O)COc1coc(CN2CCN(Cc3ccccc3)CC2)cc1=O` was run?
The inhibition was -6.74%.

With `Cc1ccc(OCC(=O)Nc2ccc(N3CCCC3)cc2)cc1C` as the compound, how does the inhibition read?
Its inhibition is 7%.

`CCN(CC)c1ccc(S(=O)(=O)N2CCOCC2)cc1NC(=O)CSc1ccccc1` was tested. Which inhibition did it give?
Its inhibition is 1.35%.

For `Cc1ccc(S(=O)(=O)N(C)C)cc1NC(=O)CN1CCCC1`, which inhibition is on record?
Its inhibition is 3.96%.

With `Cc1ccc(S(=O)(=O)N2CCOCC2)cc1NC(=O)CN1CCN(C)CC1` as the compound, how does the inhibition read?
The inhibition was 4%.

`Cc1ccc(S(=O)(=O)N(C)C)cc1NC(=O)CN1CCN(Cc2ccccc2)CC1` was tested. Which inhibition did it give?
The inhibition was 1.33%.

`CCN(CC)c1ccc(S(=O)(=O)N2CCOCC2)cc1NC(=O)CN1CCc2ccccc2C1` was tested. Which inhibition did it give?
The inhibition was 6.44%.

Which inhibition does the source give for `Cc1ccc(F)cc1NC(=O)CN1CCN(Cc2ccccc2)CC1` here?
Its inhibition is -0.43%.

How did the inhibition turn out when `Cc1ccc(OCCNC(=O)c2ccc(C)cc2)cc1` was run?
The inhibition was -0.09%.

With `CCN1C(=O)C(NC(C)=O)c2cc(Br)ccc21` (centres undefined) as the compound, how does the inhibition read?
Its inhibition is 1.35%.

Which inhibition does the source give for `CCOc1ccc(NC(=O)CN(C)C(=O)Cc2n[nH]c(=O)c3ccccc23)cc1OCC` here?
Its inhibition is 3.38%.

Which inhibition does the source give for `COc1ccccc1CN(C)C(=O)c1cccc(S(=O)(=O)N2CCCC2)c1` here?
The inhibition was 5.67%.

Which inhibition does the source give for `Cc1cccc(C)c1Nc1n[nH]c(=S)s1` here?
The inhibition was 13.1%.

Which inhibition does the source give for `Cc1cc(C)c(Nc2n[nH]c(=S)s2)cc1C` here?
Its inhibition is 29.6%.

For `COc1ccccc1N1C(=O)S/C(=C\c2cc(C)n(C)c2C)C1=O`, which inhibition is on record?
Its inhibition is -0.75%.

How did the inhibition turn out when `N#Cc1ccc[n+](CC(=O)c2ccc(NC(=O)c3ccccc3)cc2)c1` was run?
Its inhibition is 3.28%.

For `c1cc2c3c(cccc3c1)NC1(CCCC1)N2`, which inhibition is on record?
The inhibition was -1.27%.

Which inhibition does the source give for `c1cc2c3c(cccc3c1)NC1(CCC3(CC1)Nc1cccc4cccc(c14)N3)N2` here?
The inhibition was 29.5%.

How did the inhibition turn out when `COc1cc(OC)cc(N(C(=O)c2ccco2)C(C(=O)NC2CCCC2)c2ccc(N3CCOCC3)cc2)c1` (centres undefined) was run?
Its inhibition is 3.31%.

Which inhibition does the source give for `O=C(NC1CCCC1)C(c1ccncc1)N(C(=O)Cc1cccs1)c1ccc(F)cc1` (centres undefined) here?
The inhibition was -2.61%.

Which inhibition does the source give for `ON=C1c2ccccc2-c2ccccc21` here?
Its inhibition is 4.05%.

With `Nc1ccc2c(c1)C(=NO)c1ccccc1-2` as the compound, how does the inhibition read?
The inhibition was 14.6%.

`ON=C1c2ccccc2-c2ccc(Br)cc21` was tested. Which inhibition did it give?
The inhibition was 0.43%.

How did the inhibition turn out when `ON=C1c2ccccc2-c2ccc(F)cc21` was run?
Its inhibition is -0.77%.

With `COCCCNc1nc2nonc2nc1NCCSC` as the compound, how does the inhibition read?
Its inhibition is -2.05%.

Which inhibition does the source give for `Cc1cc(SCc2ccc(Cl)c(Cl)c2)nc(=O)[nH]1` here?
The inhibition was 13.6%.

With `CC(C)(C)C(=O)Nc1ccc(C(=O)N/N=C/C2CC3C=CC2C3)cc1` (centres undefined) as the compound, how does the inhibition read?
Its inhibition is 8.37%.

`COC(=O)CNC(=O)C1CCCN1C(=O)CNC(=O)OCc1ccccc1` (stereo not drawn) (Cbz-Gly-[ξP]-Gly-OMe) was tested. Which inhibition did it give?
The inhibition was 7.71%.

With `CC(C)C(C)NC(=O)CN1C(=O)NC2(CCc3ccccc3C2)C1=O` (centres undefined) as the compound, how does the inhibition read?
The inhibition was 2.87%.

Which inhibition does the source give for `CCC(=O)c1ccc(OCc2ccc(C(=O)c3ccccc3)cc2)cc1` here?
The inhibition was 6.28%.

For `COc1cccc(NC(=O)c2sc3nc4n(c(=O)c3c2C)CCC4)c1`, which inhibition is on record?
The inhibition was -4.45%.

`O=C(CCC1CCCC1)Nc1cccn(Cc2ccccc2Br)c1=O` was tested. Which inhibition did it give?
The inhibition was 2.13%.

With `CCOC(=O)c1cc(C)n(Cc2ccccc2)c1C` as the compound, how does the inhibition read?
The inhibition was -2.73%.

Which inhibition does the source give for `CCOC(=O)c1sc(=S)n(Cc2ccccc2)c1C` here?
Its inhibition is 8.11%.

For `Cc1noc(C)c1COc1ccccc1C(=O)NNC(=O)c1ccccc1`, which inhibition is on record?
Its inhibition is 11.8%.

`N#C/C(=N\Nc1cccc(F)c1)C(=N)N1CCCCCC1` was tested. Which inhibition did it give?
The inhibition was 15.4%.

How did the inhibition turn out when `O=C1c2ccccc2NC(c2ccccc2)N1/N=C/c1ccccc1` (centres undefined) was run?
Its inhibition is 12.7%.

`Cc1ccc(/C=N/N2C(=O)c3ccccc3NC2c2ccc(C)cc2)cc1` (centres undefined) was tested. Which inhibition did it give?
The inhibition was 7.64%.

Which inhibition does the source give for `COc1ccc(Cn2nnnc2C(c2ccccn2)N2CCN(c3cc(Cl)ccc3C)CC2)cc1` (centres undefined) here?
Its inhibition is 3.5%.

With `CCOC(=O)c1[nH]c2ccccc2c1N=CN(CC)CC` as the compound, how does the inhibition read?
Its inhibition is 14.9%.

`Cc1cccc(NC(=O)COC(=O)c2n[nH]c3ccccc23)c1C` was tested. Which inhibition did it give?
The inhibition was 4.6%.

How did the inhibition turn out when `CCOC(=O)c1[nH]c2ccccc2c1NC(=O)C(C)(C)C` was run?
The inhibition was 5.02%.

For `CCCC(=O)Nc1c(C(=O)OCC)[nH]c2ccccc12`, which inhibition is on record?
The inhibition was 4.51%.

For `CCOC(=O)c1[nH]c2ccccc2c1N=CN(C)C`, which inhibition is on record?
Its inhibition is 27.9%.

With `CCCCNC(=O)Nc1c(C(=O)OCC)[nH]c2ccccc12` as the compound, how does the inhibition read?
Its inhibition is 5.71%.

With `CCOC(=O)c1[nH]c(C)c(C(=O)Nc2ccccc2C)c1C` as the compound, how does the inhibition read?
The inhibition was 6.7%.

`CCOC(=O)c1[nH]c2ccccc2c1NC(=O)COC` was tested. Which inhibition did it give?
Its inhibition is 4.84%.
